# LDHA inh = inhibitors of human lactate dehydrogenase A | activity change, % (values are at about 110 or 230 µM) | 480,000 tested, 0.15% active | purified LDHA, NADH/diaphorase-resazurin fluorescence; hits give low values | P00338; in the data active = activity change below about -30%; inconclusive = mostly about -25% to -30%;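 also: plate controls were DMSO wells for no effect and wells without enzyme for full effect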
#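 Remaining NADH was detected by diaphorase (0.133 mg/mL) converting 37 µM resazurin to fluorescent resorufin, read at 0 and 20 minutes. The preceding 5-minute room-temperature reaction used 2 nM LDHA, 0.2 mM sodium pyruvate and 0.06 mM NADH at pH 7.4.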
# TDP1 cell CPT = DT40-hTDP1 cell growth loss with CPT; chicken DT40 Tdp1-/-;hTDP1 cells + 20 nM CPT, ATP luminescence, 48 h; 420,000 tested, 12% active; Potency, µM (titrated, usually from 46.2 µM), inactives show at the highest dose activity change, negative = growth inhibition, most hits filed as inhibitors; AID 686979; also: potency is read from the fitted curve at half-maximal effect; nearly all actives have a fitted effect of over 55% in size
#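 Cell growth measured by CellTiter-Glo luminescence after a minimum 48 h, 37 C compound exposure with 20 nM CPT in Tdp1-knockout DT40 cells stably expressing hTDP1, seeded 400/well; qHTS titration format.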
# IL1B secr inh = inhibitors of inflammasome signaling (IL-1 beta secretion); THP-1 LPS/ATP IL-1B secretion, AlphaLISA, 16 h; hits give low values; activity change, % at 57.5 µM; 360,000 tested, 4.7% active; AID 743279; in the data active = activity change below about -50%; inconclusive = mostly about -30% to -49%
#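 THP-1 cells pretreated 1 hr with compounds (up to 57.5 uM final), then stimulated with LPS (250 ng/mL final) plus ATP (1.25 mM final); secreted IL-1B measured by AlphaLISA after 16 hr, decreased signal indicating inhibition.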
# RORgamma inh = inhibitors of mouse ROR gamma transcriptional activity; Drosophila S2 Gal4-RORgamma UAS-luciferase reporter, 20 h; Potency, µM (doses to about 53.6 µM), for inactives: at the top dose activity change, negative = inhibition, hits mostly inhibitors; P51450; 310,000 tested, 5.4% active; also: potency is read from the fitted curve at half-maximal effect; nearly all actives have a fitted effect of over 60% in size
# Target sequence (P51450 whole entry, looked up, the tested form may be a part): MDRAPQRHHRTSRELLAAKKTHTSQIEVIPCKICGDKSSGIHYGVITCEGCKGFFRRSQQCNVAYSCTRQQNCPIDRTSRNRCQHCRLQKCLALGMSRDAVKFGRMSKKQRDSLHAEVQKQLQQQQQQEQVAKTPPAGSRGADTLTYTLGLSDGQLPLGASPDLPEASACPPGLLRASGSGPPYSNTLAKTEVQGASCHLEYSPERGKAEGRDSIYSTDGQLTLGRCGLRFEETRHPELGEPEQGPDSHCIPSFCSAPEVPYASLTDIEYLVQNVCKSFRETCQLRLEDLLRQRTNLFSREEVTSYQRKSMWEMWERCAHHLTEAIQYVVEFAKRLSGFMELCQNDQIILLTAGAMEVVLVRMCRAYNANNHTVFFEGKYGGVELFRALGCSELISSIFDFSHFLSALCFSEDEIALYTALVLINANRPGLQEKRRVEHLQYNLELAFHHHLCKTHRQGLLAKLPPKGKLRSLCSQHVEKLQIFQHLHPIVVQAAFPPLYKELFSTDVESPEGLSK
#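 In this cell-based reporter format, copper sulfate (700 uM final) drives Gal4–ROR gamma fusion expression from a metallothionein promoter in Drosophila Schneider cells; compounds preincubated 1 hr, reporter read after 20 hr at ambient temperature.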
# DT40 TDP1 no CPT = qHTS for Inhibitors of human tyrosyl-DNA phosphodiesterase 1 (TDP1): qHTS in cells in absence of CPT | AID 686978, 2013 | 420,000 tested, 15% active | Potency, µM (top dose mostly 46.2 µM), for inactives: at the top dose activity change, negative = growth inhibition, most hits filed as inhibitors | DT40 Tdp1-/- hTDP1 cells, no CPT, ATP luminescence, 48 h; also: potency is read from the fitted curve at half-maximal effect; nearly all actives have a fitted effect of over 55% in size
#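 Stably hTDP1-transfected Tdp1-null chicken DT40 cells were treated with library compounds minus camptothecin and grown for at least 48 hr at 37 °C, after which cellular ATP was quantified by luminescence.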
# VP16 counter = inhibits Gal4-VP16 luciferase reporter, ROR gamma counter-screen; Drosophila S2 Gal4-VP16 UAS-luciferase, luminescence, 20 h; Potency, µM (doses to about 53.6 µM), for the others: at the top dose activity, negative = inhibition, usual class: inhibitors; 310,000 tested, 3.5% active; AID 2546;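 also: Gal4-VP16 expression switched on by copper sulfate through the metallothionein promoter; potency is read from the fitted curve at half-maximal effect; nearly all actives have a fitted effect of over 50% in size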
# * marks the source's active call; other numbers are inactive results; i = inactive; ? = inconclusive; · = not tested or not shown; [ ] = remark or other dose. In the library only some 18% were active in any assay of this set; here they are far more common. Unless noted, calls follow the shape of the dose curve; as a rule, active = well fitted curve in the direction sought with a large enough effect; inconclusive = small, poorly fitted or top-dose-only effect, or another doubt; inactive = no such curve, though single readings can be large; an effect the other way counts as inactive or inconclusive. Unless noted, % is scaled to controls: 0 for no effect and ±100 for the full control effect.
SMILES,LDHA inh,TDP1 cell CPT,IL1B secr inh,RORgamma inh,DT40 TDP1 no CPT,VP16 counter
Cc1ccc(NC(=O)/C(C#N)=C(\N)C(Cl)(Cl)Cl)nc1,4.9,0.581µM*,-100.3*,-32.1%,2.06µM*,-5.2%
CCN1CCCc2cc(CN(CCN3CCOCC3)C(=S)Nc3cccc(Cl)c3)ccc21,-3.0,16.4µM*,?,7.08µM*,13µM*,-2.4%[10 µM]
CCCNc1nc2ccccc2nc1S(=O)(=O)Cc1ccc(Cl)cc1,11.1,·,·,·,·,·
CCN1/C(=C\C=C2\C(=O)N(C)C(=S)N2C)Sc2ccccc21,2.4,-4.8%,20.2,?,?,?
COc1cccc(CNC(=O)CN(C)S(=O)(=O)c2ccc3[nH]c4c(c3c2)CCCC4)c1,6.2,?,·,·,?,·
COc1cc(/C=N/NC(=O)c2ccccc2NS(=O)(=O)c2cccs2)ccc1O,-3.0,0.0%,27.6,·,-6.9%,·
Cc1ccc(N2C(=O)CC(Sc3ncccn3)C2=O)cc1C (configuration not stated),-2.6,?,-6.8,12.6µM*,?,?
Cc1ccccc1C1=NN(C(=O)CCC(=O)O)C(c2ccc3nccnc3c2)C1 (configuration not stated),0.8,·,·,·,·,·
C=CCc1ccc(OCCCCN2CC(C)CC(C)C2)c(OC)c1 (configuration not stated),-12.1,16.4µM*,-17.1,-39.1%,20.6µM*,5.9%[10 µM]
CCN(CC)C(=O)[C@H]1C[C@H](CC(=O)NCCC2=CCCCC2)C(=O)N2CCc3c([nH]c4ccc(Cl)cc34)[C@]12C,-4.6,16.4µM*,-54.1*,·,20.6µM*,·
O=S(=O)(c1ccc(Cl)cc1)N1CCN(c2nc(-c3ccccc3)nc3ccccc23)CC1,-1.0,?,·,·,10µM*,·
CC1(C)Cc2c(cnn2-c2ccc(F)cc2)C(NC(=O)CCN2CCCC2=O)C1 (configuration not stated),-1.8,18.4µM*,34.0,42.7%,?,?
CCOc1ccccc1C(=O)Nc1c(C(=O)N2CCN(C)CC2)oc2ccccc12,0.9,·,·,·,·,·
c1ccc(CSc2nnnn2-c2ccccc2)cc1,-4.6,-19.5%,?,40.2%,0.4%,9.0%
COc1ccc(C(=O)C2CCCN(Cc3cccn3-c3ccccn3)C2)cc1F (configuration not stated),-0.9,16.4µM*,-52.2*,?,14.6µM*,-12.5%
O=C(Cc1ccc(F)cc1)NCc1ccc2c(c1)CCN2C(=O)c1ccc(F)cc1,3.5,?,·,·,9.2µM*,·
OC(c1ccccc1)c1ncc(-c2ccc(Oc3ccccc3)cc2)[nH]1 (configuration not stated),-9.2,23.1µM*,-3.6,·,18.4µM*,·
CC1CCCCC1NC(=S)NCc1ccncc1 (configuration not stated),0.5,·,·,·,·,·
COCc1c(C(=O)Nc2ccc(C)c(S(=O)(=O)N3CCOCC3)c2)oc2ccccc12,-7.0,?,-3.4,·,?,·
CC(=O)c1ccc(OCCCC(=O)NNC(=O)c2ccccn2)cc1,3.6,?,138.2,·,14.6µM*,·
CC1CCN(S(=O)(=O)N2CCC(C(=O)c3ccc4c(c3)OCCO4)CC2)CC1,12.8,·,·,·,·,·
CCCCC1=CC2=C(c3ccco3)C(=O)C(C)(OC(=O)c3ccc(OC)cc3)C(=O)C2=CN1CCOC (configuration not stated),-8.3,-26.0%,-18.8,37.0%,-16.7%,-2.3%
CCOC(=O)/C=c1\s/c(=C\c2ccc(C#N)cc2)c(=O)n1CC(=O)NCc1ccco1,-7.1,17.9%,0.0,14.3%,-12.5%,-2.8%
CCC1CN(C(=O)C2CCN(c3nc4ccccc4o3)CC2)CCO1 (configuration not stated),2.6,·,·,·,·,·
COc1ccc(OC)c(NC(=O)C2(C)CCN2Cc2ccsc2)c1 (configuration not stated),3.0,16.4µM*,-9.4,·,11.6µM*,·
SMILES,LDHA inh,TDP1 cell CPT,IL1B secr inh,RORgamma inh,DT40 TDP1 no CPT,VP16 counter
Cc1nn(C(C)(C)C)c(OC(=O)c2ccco2)c1Sc1ccccc1,1.3,-7.7%,-6.1,-17.0%,?,-2.4%
CCc1ccc(NS(=O)(=O)c2ccc3[nH]c(=O)[nH]c3c2)cc1,-0.5,5.1%,10.2,?,-8.4%,-10.7%
COc1ccc(-c2cn3nc(N4CCCC(C(=O)Nc5cccc(Cl)c5C)C4)sc3n2)cc1 (configuration not stated),-9.2,?,·,·,20.6µM*,·
Cc1c(OCC(=O)NCc2ccccn2)ccc2c(-c3ccccc3)cc(=O)oc12,-14.9,-4.0%,6.2,-2.5%,?,0.7%
Cc1[nH]c2ccc(F)cc2c1CC(=O)NC1CCCCC1,10.3,·,·,·,·,·
Fc1ccc(CCNC(=S)Nc2ccc(F)cc2)cc1,1.4,?,1.7,1µM*,18.4µM*,0.891µM*
CCCN(CCC)CCNC(=O)COCc1cc(-c2cccs2)on1,1.7,·,·,·,·,·
CCN(c1ccc(-c2csc(-c3ccsc3)n2)cc1)S(C)(=O)=O,-7.8,·,·,·,·,·
O=C(NC(c1ccc(F)cc1)c1ccc2ccccc2n1)C1CCN(CCOc2ccc(F)cc2)CC1 (configuration not stated),-8.9,8.2µM*,?,·,8.2µM*,·
CC(C#N)Sc1nnc(-c2c[nH]c3ccccc23)n1C1CC1 (configuration not stated),3.4,·,·,·,·,·

# Assay outcomes as filed in PubChem BioAssay.
